Assay [1] can be described thus: Cell Viability - BJ (AID 421; calls by dose curve;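 further: potency means the concentration at half of the fitted maximal effect; cells exposed to compound for 40 hours at 37 °C before readout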). As to conditions: BJ fibroblast viability, qHTS. The method in brief:
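Quantitative HTS: ATP depletion in BJ cells after 40 hr compound exposure in complete culture medium, detected with CellTiter-Glo; AC50 from standard Hill fits.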
(In qHTS, concentration-response curves come from the screen itself.)

The nature of assay [2]: Cell Viability - Jurkat (AID 426;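 active means dose-dependent loss of cell ATP signal giving a full or clear fitted curve, ranked by lower potency value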;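 further: potency means the concentration at half of the fitted maximal effect; cells exposed to compound for 40 hours at 37 °C before ATP read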). As to conditions: qHTS. The method, boiled down:
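Luminescent ATP read-out (CellTiter-Glo, 20 min at room temperature) after 40 hr compound exposure at 37 °C of Jurkat E6-1 cells, 5000/well. Decreased ATP taken as cytotoxicity; AC50 from standard Hill equation.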

The nature of assay [3]: Cell Viability - Hek293 (AID 427;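 active means compounds whose dose-response curve shows a full or clear partial loss of cell viability, called from curve shape rather than a numeric limit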;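 further: potency means the concentration at half of the fitted maximal effect; cells exposed to compound for 40 hours at 37 °C before reading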). The note with it: qHTS. The method in brief:
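AC50 values derive from Hill-modelled concentration-response of ATP-based luminescence, normalized between DMSO-only and 100 uM tamoxifen controls. Cells were exposed in complete culture medium for 40 hr at 37 °C before detection.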

Assay [4] can be described thus: Cell Viability - HepG2 (AID 433; calls by dose curve;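 further: potency means the concentration at half of the fitted maximal effect; potency for ATP loss meaning cytotoxicity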). The note with it: qHTS. The method in brief: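 ATP luminescence (CellTiter-Glo) after 40 h compound exposure, 37 °C, HepG2, 1500 cells/well, complete medium. Normalized: DMSO = basal, 100 uM tamoxifen = 100% inhibition. AC50 via standard Hill equation.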
Assay [5] is described as follows: Cell Viability - MRC5 (AID 434; calls by dose curve;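 further: potency means the concentration at half of the fitted maximal effect; cells exposed to compound for 40 hours at 37 °C; potency reflects cytotoxicity seen as loss of intracellular ATP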). As to conditions: MRC5 lung fibroblast viability, qHTS. The method, boiled down: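 Decrease in intracellular ATP, quantified by luciferase light output, reflects compound toxicity toward MRC5 cells exposed for 40 hr in complete culture medium. Concentration-response curves, scaled between DMSO and 100 uM tamoxifen, gave AC50 values.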

Assay [6] can be described thus: qHTS Assay for Identification of Small Molecule Inducers of Hypoxia Response (AID 2120; active means well fitted curve in the direction sought with a large enough effect in the signal ratio, with a control signal flat, not every such curve was filed as active; the % refers to the signal ratio; further: 0% is about no effect). The note with it: hypoxia response reporter cells, beta-lactamase ratio readout; series mostly up to 104 µM. The method in brief: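 Read-out: CCF4 FRET emission ratio 460nm/530nm (excitation 405nm), converted to %Activity, with AC50 fitted across a compound titration. ME-180 cells carried an HRE-driven beta-lactamase reporter; compound exposure 17 h, 37 degrees C.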

Assay [7] in a line: S16 Schwann cell PMP22 intronic element firefly luciferase assay (AID 624032).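 Further: plate controls were DMSO for no effect and PTC124 positive control mean for full effect; nearly all actives have a fitted effect of over 30% in size.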 As to conditions: S16 rat Schwann cells, PMP22 element FLuc, 24 h; series mostly up to 25.7 µM. The method in brief:
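Rat S16 Schwann cells stably carrying a PMP22 intronic element-driven Fluc reporter were seeded overnight, then exposed to compounds for 24 h at 37 °C. Luminescence was normalized to PTC124 (positive control) and DMSO (0% activity).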

The nature of assay [8]: S16 Schwann cell PMP22 intronic element beta-lactamase assay (AID 624044; calls by dose curve;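 further: 0% = DMSO and -100% = potassium clavulanate positive control; nearly all actives have a fitted effect of over 15% in size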). The note with it: S16 rat Schwann cells, PMP22 element beta-lactamase FRET, 24 h; series mostly up to 17.1 µM. The method, boiled down:
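Beta-lactamase reporter under a PMP22 intronic regulatory element in stable S16 rat Schwann cells; 24 h compound exposure. 460 nm blue signal normalized between DMSO (0%) and potassium clavulanate, with 535 nm FRET tracking viability; curves classed by r2 and response.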

The test system of another assay is DIV17. The experiment in a line: qHTS profiling for inhibitors of Plasmodium falciparum proliferation (AID 504749).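 Further: 0% = DMSO vehicle and full inhibition = artemisinin control; nearly all actives have a fitted effect of over 60% in size.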 The note with it: P. falciparum in erythrocytes, SYBR Green DNA, 72 h; series mostly up to 12.8 µM. The method in brief: (§1)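 Fluorescence of SYBR Green-bound parasite DNA, read at 485/535 nm, served as the growth measure. Infected erythrocytes were cultured with compound 72 h; artemisinin (0.29 uM) and DMSO wells defined the normalization range.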

A further assay relates to ICS. The assay is described as above. As to conditions: P. falciparum in erythrocytes, SYBR Green DNA, 72 h; series mostly up to 12.8 µM. The method in brief:
as §1

Assay [9] has as its target ATP-dependent 6-phosphofructokinase (Trypanosoma brucei brucei) (UniProt O15648). The experiment in a line: qHTS Assay to Find Inhibitors of T. brucei phosphofructokinase: hit validation (AID 492961).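 Further: luminescence reports ADP formed as PFK phosphorylates fructose-6-phosphate with ATP; on the % scale 0 is the no-effect control and ±100 the full control effect.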 As to conditions: T. brucei PFK, ADP-Glo luminescence; series mostly up to 24.3 µM. The method, boiled down: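 PFK 1.25 nM, F6P 0.5 mM, ATP 0.1 mM, MgCl2 5 mM, 0.1 M TEA pH 8.0, Tween20 0.01%, BSA 0.1%; 45 min RT. ADP-Glo two-step detection, luminescence. qHTS titration; curve fitting with curve-class categorization.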

The nature of assay [10]: Viability counterscreen for antagonist of constitutive androstane receptor (CAR) against the NCATS DSHEA and TCM libraries (AID 1794837).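 Further: compound exposure lasted 24 h before viability reading; 0% is about no effect.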 The note with it: CAR reporter cell line viability counterscreen, qHTS; series mostly up to 40 µM. The method, boiled down: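 Cell viability, CellTiter-Fluor, Ex/Em 405/540 nm, 1 h at 37C. HepG2-CYP2B6-hCAR, 2,500 cells/well; cpds + CITCO 48 uM final (antagonist mode), 24 h, 37C/5% CO2.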
(In general: A counterscreen serves to expose hits that act by an unwanted route or on another target.)

Assay [11] can be described thus: Viability counterscreen for agonist of constitutive androstane receptor (CAR) against the NCATS DSHEA and TCM libraries (AID 1794838).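 Further: HepG2 cells with CYP2B6 reporter and hCAR plus 0.75 µM PK11195 antagonist; 0% is about no effect.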 As to conditions: HepG2 cell viability counterscreen, CAR agonist assay, co-treated with 0.75 µM CAR antagonist; series mostly up to 40 µM. The method, boiled down:
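Viability by CellTiter-Fluor fluorescence, 405/540 nm, after 1 h at 37C. HepG2-CYP2B6-hCAR cells were exposed 24 h to test substances in presence of 0.75 uM PK11195 (final).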

Assay [12] is described as follows: HepG2 viability counterscreen (readout 2: ATP content) against the NCATS DSHEA and TCM libraries (AID 1794840). Further: 0% is about no effect. The note with it: ATP content luminescence; series mostly up to 27.3 µM. The method in brief: (§2)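 1,000 HepG2 cells/well, 4 h attach; compounds ~24 h, 37C/5% CO2. Readout 1: GF-AFC 25 uM final, 30 min, fluorescence 380/510 nm. Readout 2: CellTiter-Glo, 30 min RT, luminescence.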

A short description of assay [13]: HepG2 viability counterscreen (readout 1: protease activity) against the NCATS DSHEA and TCM libraries (AID 1794841).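 Further: cells exposed to compounds for about 24 h before the protease read; 0% is about no effect.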 As to conditions: qHTS concentration series; series mostly up to 27.3 µM. The method, boiled down:
as §2

For assay [14], the target named is Cytochrome P450 2D6 (Homo sapiens) (UniProt P10635). The experiment in a line: qHTS for inhibitors of CYP2D6 against the NCATS DSHEA and TCM libraries (AID 1919972). Further: potency means the concentration at half of the fitted maximal effect. The note with it: CYP2D6 enzymatic inhibition, luminescence qHTS; series mostly up to 34.1 µM. The method in brief: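 qHTS, concentration–response format with most substances from 19.5 nM. CYP2D6 + pro-luciferin substrate, 15 min with compound, then 1x NADPH regen, 30–45 min RT dark. Glo detection 30 min, luminescence. Quinidine control.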
Sequence of Cytochrome P450 2D6 (Homo sapiens) (P10635 whole entry, looked up): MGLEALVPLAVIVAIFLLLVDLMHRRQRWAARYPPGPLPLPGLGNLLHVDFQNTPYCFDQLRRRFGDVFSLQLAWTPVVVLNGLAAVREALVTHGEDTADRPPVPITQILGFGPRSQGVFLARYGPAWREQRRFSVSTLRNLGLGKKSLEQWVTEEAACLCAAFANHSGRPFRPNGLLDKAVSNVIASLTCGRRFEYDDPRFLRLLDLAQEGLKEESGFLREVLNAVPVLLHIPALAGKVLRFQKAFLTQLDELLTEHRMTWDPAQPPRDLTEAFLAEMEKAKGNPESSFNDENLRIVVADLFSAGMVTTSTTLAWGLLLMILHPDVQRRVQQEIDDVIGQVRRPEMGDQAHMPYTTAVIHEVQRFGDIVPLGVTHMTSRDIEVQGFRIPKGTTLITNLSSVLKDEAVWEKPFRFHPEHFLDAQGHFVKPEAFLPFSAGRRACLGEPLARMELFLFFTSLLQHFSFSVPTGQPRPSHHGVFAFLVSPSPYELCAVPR

Assay [15] is described as follows: KB-3-1 P-gp reporter qHTS against the NCATS DSHEA and TCM libraries (AID 1919975). Further: 0% is about no effect. The note with it: KB-3-1 parental cells, CellTiter-Glo luminescence viability, 72 h; series mostly up to 26.1 µM. The method in brief: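 CellTiter-Glo luminescence viability readout; KB-3-1 parental cells, 500/well, attached ~4 h, then compound for ~72 h, 37C, 5% CO2. Bortezomib intraplate control.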

Assay [16] is described as follows: qHTS Counterscreen for compound interference against the NCATS DSHEA and TCM libraries (AID 1919978).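 Further: compounds preincubated with 1 µM D-luciferin or buffer before detection reagent; % of control where 0% means no effect.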 As to conditions: firefly luciferase detection reagent interference, luminescence. The method in brief:
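Luminescence counterscreen for detection-kit interference: compounds at 19.5 nM–39.8 uM final, 15 min RT with 1 uM D-luciferin or buffer only; detection reagent added, 30 min RT, then read.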

A short description of assay [17]: Dual reporter qHTS for agonist of Pregnane X Receptor (hPXR) against the NCATS DSHEA and TCM libraries: Fluorescence readout (AID 1920058). Further: 0% is about no effect. As to conditions: PXR dual reporter cells; series mostly up to 40 µM. The method, boiled down: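 Fluorescence read-out for cell viability: CellTiter-Fluor, 1 h at 37 °C, Ex/Em 405/540 nm. This followed ~24 h treatment of hPXR-Luc HepG2 cells with substances in agonist mode.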

A short description of assay [18]: Dual reporter qHTS for antagonist of Pregnane X Receptor (hPXR) against the NCATS DSHEA and TCM libraries: Fluorescence Readout (AID 1920061). Further: 0% is about no effect. The note with it: PXR dual reporter cells, antagonist mode; series mostly up to 40 µM. The method in brief:
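Rifampicin-stimulated (2 uM final) hPXR-luciferase HepG2 cells were treated for 24 h with DSNP/TCM substances. Viability came from CellTiter-Fluor fluorescence, reporter activity from ONE-Glo luminescence.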

A number with no mark means an inactive call. Results filed as inconclusive are left out. Calls of active or inactive are those of the source. Unless noted, the call rests on the fitted dose curve; in most records, active means well fitted curve in the direction sought with a large enough effect; inconclusive means small, poorly fitted or top-dose-only effect, or another doubt; inactive means no such curve, though single readings can be large; an effect the other way counts as inactive or inconclusive.

Sequence of ATP-dependent 6-phosphofructokinase (Trypanosoma brucei brucei) (O15648 whole entry, looked up): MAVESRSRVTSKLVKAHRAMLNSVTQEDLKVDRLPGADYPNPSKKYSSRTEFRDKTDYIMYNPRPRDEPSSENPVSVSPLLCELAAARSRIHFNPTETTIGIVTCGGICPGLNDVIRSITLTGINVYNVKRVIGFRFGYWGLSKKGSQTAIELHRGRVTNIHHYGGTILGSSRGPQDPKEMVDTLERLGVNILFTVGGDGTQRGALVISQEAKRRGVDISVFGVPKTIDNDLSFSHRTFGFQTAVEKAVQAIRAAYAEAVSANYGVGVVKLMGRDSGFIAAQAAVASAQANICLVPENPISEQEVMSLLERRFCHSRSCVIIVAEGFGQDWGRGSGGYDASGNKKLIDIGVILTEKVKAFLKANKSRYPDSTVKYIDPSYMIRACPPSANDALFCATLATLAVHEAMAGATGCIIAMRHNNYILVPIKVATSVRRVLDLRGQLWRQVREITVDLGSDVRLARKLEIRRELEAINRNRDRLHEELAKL

Consider `C=CC(C)(O)CCC=C(C)C` (centres undefined), for which the Potency in assay [1], in assay [2], in assay [3], in assay [4] and in [5] was over 92 µM in each case. The outcome in assay [6] was inactive.

Turning to `COS(C)(=O)=O`, the Potency in assay [1], in assay [2], in [3], in assay [4] and in [5] was over 92 µM in each case. For the same molecule, the result in [6] was inactive.

For `O=C(Cc1cccs1)NC1C(=O)N2C(C(=O)[O-])=C(C[n+]3ccccc3)CSC12` (centres undefined), the Potency result (in assay [7]; in the assay with DIV17; in the assay on ICS) was “inactive” each time. Also, in assay [8], the molecule was classed as inactive.

Regarding `CN1[C@@H]2CC[C@H]1CC(OC(=O)[C@@H](O)c1ccccc1)C2` (some centres undefined), the result in assay [9] and in assay [8] was inactive. In addition, the Potency entry in the assay on DIV17 and in the assay on ICS was “inactive” each time.

Turning to `COc1ccc2ccc(=O)oc2c1`, the outcome in [10], in assay [11], in [12], in assay [13], in assay [15] and in assay [17] was inactive. Also, the call in [18] was inactive. In assay [14], the Potency entry was “inactive”. Besides, the max response in assay [16] is 3.31%.

`C=C(C)[C@H]1CC=C(C)C(=O)C1`: the Potency in assay [1], in assay [2], in [3], in assay [4] and in [5] was over 92 µM in each case. Also, the outcome in assay [6], in assay [10], in assay [11], in assay [12], in assay [13] and in assay [15] was inactive. The molecule was classed as inactive in assay [17] and in assay [18]. The Potency entry in assay [14] is “inactive”. In addition, in assay [16], the max response was 1.32%.

For the molecule `O=C(/C=C/c1ccc(O)c(O)c1)OC(Cc1ccc(O)c(O)c1)C(=O)O` (centres undefined), the call in assay [10], in [11], in assay [12], in assay [13], in assay [15] and in assay [17] was inactive. Besides, the molecule was called inactive in assay [18]. Further, the Potency result in assay [14] was “inactive”. Also, in assay [16], the max response is -4.37%.

For the molecule `C[N+](C)(C)CC(O)CC(=O)O` (centres undefined), the molecule was called inactive in assay [9] and in assay [8]. The Potency entry (in assay [7]; in the assay on ICS) was “inactive” in each case.

Take `COC(=O)C1=CO[C@@H](C)[C@H]2CN3CCc4c([nH]c5ccccc45)[C@@H]3C[C@H]12`: the molecule was classed as inactive in assay [10], in assay [11], in [12], in assay [13], in assay [15] and in [17]. Also, in assay [18], the molecule was called inactive. Moreover, the Potency in [14] is 0.0398 µM (active). Moreover, in assay [16], the max response was -2.56%.

`C[C@@H]1CCC[C@H](C)N1NC(=O)c1ccc(Cl)c(S(N)(=O)=O)c1`: the outcome in assay [9] and in assay [8] was inactive. Besides, the Potency entry (in [7]; in the assay on DIV17; in the assay with ICS) was “inactive” throughout.

Consider `Cc1occc(=O)c1O`, for which the Potency in assay [1], in [2], in [3], in [4] and in assay [5] was over 92 µM in each case. The outcome in assay [6] was inactive.

Take `C=C[C@](C)(O)CCC=C(C)C`: the call in assay [10], in assay [11], in assay [12], in assay [13], in [15] and in [17] was inactive. Moreover, the molecule was called inactive in assay [18]. Also, the Potency result in assay [14] was “inactive”. Moreover, the max response in assay [16] is -3.94%.

Consider `CN1CCCC[C@@H]1CCN1c2ccccc2Sc2ccc(S(C)=O)cc21` (some centres undefined), for which the molecule was called inactive in assay [9] and in assay [8]. The Potency result (in assay [7]; in the assay on DIV17) was “inactive” in each case.

`CCCN(CCC)C(=O)[C@@H](CCC(=O)O)NC(=O)c1ccccc1`: in assay [9], the call was inactive. In addition, the Potency entry (in [7]; with DIV17; with ICS) was “inactive” throughout.

Source of the values: PubChem BioAssay (NCATS).
